According to PubChem BioAssay AID1159577 (Broad Institute, 2015):
The whole screen tested about 1,300 compounds, of which about 240 (18%) were called active. Another 8% or so got no clear call; they are omitted. How the calls were made is not given here. These entries were drawn from the full list. Measured potencies and affinities stand elsewhere.

test: toxicity to human hepatoma HepG2 cells – cell-based, cherry-picked samples, cytotoxicity control, dose response (AID 1159577); settings: HepG2 cytotoxicity counterscreen, plate reader; series mostly up to 19.5 µM; activity change, negative = cytotoxicity: at the top concentration;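 further: 0% = neutral control wells and -100% = positive control wells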

| Structure (SMILES) | activity change, negative = cytotoxicity |
| --- | --- |
| O=C(c1cccc(F)c1)N1CC(=O)N2[C@H](C1)[C@@H](c1ccc(-c3cccnc3)cc1)[C@@H]2CO | 2.49% (inactive) |
| COCC(=O)N1CCC2(CC1)CN(Cc1cccc(OC)c1)[C@@H](CO)c1[nH]c3cc(OC)ccc3c12 | 15% (inactive) |
| C[C@@H]1CN([C@@H](C)CO)C(=O)c2cccc(NC(=O)c3nc4ccccc4s3)c2O[C@@H]1CN(C)C(=O)Nc1cccc2ccccc12 | -14.3% (inactive) |
| Cc1ccc(-c2ccc3c(c2)O[C@@H](CN(C)C(=O)C2CCCCC2)[C@H](C)CN([C@H](C)CO)S3(=O)=O)cc1 | -16.9% (inactive) |
| N#Cc1cccc(-c2ccc3c(c2)[C@H]2[C@H](CCN2C(=O)c2ccncc2)[C@H](CO)N3)c1 | 11.3% (inactive) |
| COc1cccc(CN2CC3(CN(Cc4ccccn4)C3)c3c([nH]c4cc(OC)ccc34)[C@H]2CO)c1 | 8.96% (inactive) |
| COc1cccc(CN2CC3(CN(Cc4ccccn4)C3)c3c([nH]c4cc(OC)ccc34)[C@@H]2CO)c1 | -13.1% (inactive) |
| COc1ccc2c3c(n(C)c2c1)[C@@H](CO)NCC31CCN(Cc2ccc(-c3ccccn3)cc2)CC1 | -21.1% (inactive) |
| COc1ccc2c3c(n(C)c2c1)[C@H](CO)N(C(=O)Nc1ccc(F)cc1)CC31CCN(Cc2ccccn2)CC1 | 1.75% (inactive) |
| COc1ccc(S(=O)(=O)N(C)C[C@@H]2OCc3ccccc3-c3c(n(C)c4ccccc34)C(=O)N([C@H](C)CO)C[C@H]2C)cc1 | 3.61% (inactive) |
| C[C@@H]1CN([C@@H](C)CO)C(=O)c2c(c3ccccc3n2C)-c2ccccc2CO[C@H]1CN(C)S(=O)(=O)c1ccc(C(F)(F)F)cc1 | -12.8% (inactive) |
| O=C(c1ccccn1)N1CC[C@H]2[C@H](CO)Nc3ccc(-c4ccccc4)cc3[C@H]21 | -7.67% [at 21 µM] (inactive) |
| CCC(=O)N1CCC2(CC1)CN(Cc1ccc(Cl)cc1)[C@H](CO)c1[nH]c3cc(OC)ccc3c12 | 18.2% (inactive) |
| Cc1ccccc1-c1ccc(C2[C@H]3CNC[C@@H]2N3S(=O)(=O)c2cccc(F)c2)cc1 (stereo not given in full) | -5.53% (inactive) |
| CC(C)NC(=O)N1[C@H](C#N)[C@H](c2ccc(C#CC3CCCCC3)cc2)[C@@H]1CO | -21.3% (inactive) |
| N#C[C@@H]1[C@H](c2ccc(C#CC3CCCCC3)cc2)[C@H](CO)N1C(=O)Nc1ccc(F)cc1 | -17.3% [at 21 µM] (inactive) |
| N#C[C@@H]1[C@@H](c2ccc(C#Cc3ccc(F)cc3)cc2)[C@H](CO)N1C(=O)C1CCCC1 | -33.8% (inactive) |
| N#C[C@@H]1[C@@H](c2ccc(C#CC3CCCCC3)cc2)[C@H](CO)N1C(=O)Nc1ccc(F)cc1 | -16.3% (inactive) |
| OC[C@@H]1[C@@H](c2ccccc2)C2(CN(CCC(F)(F)F)C2)N1Cc1ccccc1 | -1.13% [at 21 µM] (inactive) |
| O=C(C[C@@H]1C[C@H]2c3cc(NC(=O)Nc4ccccc4)ccc3O[C@H]2[C@H](CO)O1)NCc1ccccc1 | -34.5% (inactive) |
| O=C(c1cccnc1)N1CC(=O)N2[C@H](C1)[C@@H](c1ccc(-c3cccnc3)cc1)[C@@H]2CO | 2.75% (inactive) |
| CN1c2ccc(-c3ccccc3)cc2[C@@H]2[C@@H](CCN2C(=O)c2ccccc2)[C@H]1CO | 4.78% (inactive) |
| Cc1cccc(S(=O)(=O)N2CCCCN3[C@H](C2)[C@@H](c2ccc(-c4cccnc4)cc2)[C@@H]3CO)c1 | 22.7% (inactive) |
| CCS(=O)(=O)N1CCCCN2[C@H](CO)[C@@H](c3ccc(-c4cccc(C#N)c4)cc3)[C@@H]2C1 | 7.54% (inactive) |

| Structure (SMILES) | activity change, negative = cytotoxicity |
| --- | --- |
| CCS(=O)(=O)N1CC(=O)N2[C@H](CO)[C@@H](c3ccc(-c4ccccc4F)cc3)[C@@H]2C1 | 5.53% (inactive) |
| COc1ccc(NC(=O)N2CCCCN3[C@H](CO)[C@H](c4ccc(-c5ccccc5F)cc4)[C@@H]3C2)cc1 | -16.4% (inactive) |
| N#C[C@@H]1[C@H](c2ccccc2/C=C/c2ccccc2)[C@H](CO)N1S(=O)(=O)c1ccc(F)cc1 | -7.03% (inactive) |
| CCCC(=O)Nc1ccc2c(c1)OC[C@@H](C)N(Cc1cccc(F)c1)C[C@@H](C)[C@H](OC)CN(C)C2=O | 13.8% (inactive) |
| CC(C)NC(=O)N1[C@H](CO)[C@@H](c2ccccc2)C12CN(Cc1ccc(Cl)cc1)C2 | -15.9% (inactive) |
| CO[C@H]1CN(C)C(=O)c2cc(NC(=O)Cc3ccccc3)ccc2OC[C@H](C)N(C(=O)c2ccccc2F)C[C@H]1C | -0.533% (inactive) |
| CCCNC(=O)Nc1ccc2c(c1)OC[C@H](C)N(Cc1ccc(-c3ccccn3)cc1)C[C@H](C)[C@H](OC)CN(C)C2=O | 14.3% (inactive) |
| COc1cccc(S(=O)(=O)N2CCC3(CC2)CN[C@H](CO)c2[nH]c4cc(OC)ccc4c23)c1 | 3.97% [at 21 µM] (inactive) |
| C[C@@H]1CN([C@H](C)CO)S(=O)(=O)c2ccc(C#Cc3ccccc3)cc2O[C@H]1CN(C)C(=O)C1CC1 | -11.3% (inactive) |
| CO[C@@H]1CN(C)C(=O)c2ccc(NC(=O)c3ccc4c(c3)OCO4)cc2OC[C@@H](C)N(Cc2ccc3c(c2)OCO3)C[C@H]1C | 21.5% (inactive) |
| COc1ccc2c3c([nH]c2c1)[C@@H](CO)N(Cc1cc(F)ccc1F)CC31CCN(C(=O)C2CCC2)CC1 | 1.16% (inactive) |
| CCS(=O)(=O)N1CCCCN2[C@H](CO)[C@H](c3ccc(-c4cccc(C#N)c4)cc3)[C@@H]2C1 | -8.99% (inactive) |
| CCS(=O)(=O)N1CCCCN2[C@H](CO)[C@H](c3ccc(-c4cccc(C#N)c4)cc3)[C@H]2C1 | -1.59% (inactive) |
| O=C(c1cnccn1)N1CC(=O)N2[C@@H](CO)[C@H](c3ccc(C#CCc4ccccc4)cc3)[C@@H]2C1 | -3.35% (inactive) |
| C[C@H]1CN([C@@H](C)CO)C(=O)c2cc(NC(=O)Nc3ccc(C(F)(F)F)cc3)ccc2O[C@@H]1CN(C)C(=O)Nc1cccc2ccccc12 | 13.6% (inactive) |
| CCCC#Cc1ccc(CC[C@H]2O[C@H]3CC[C@H](CO)O[C@H]3C[C@@H]2n2cc(C(C)(C)O)nn2)cc1 | -0.199% (inactive) |
| COc1ccccc1NC(=O)N1CCCCN2[C@@H](CO)[C@H](c3ccc(C#CC4CC4)cc3)[C@@H]2C1 | -11.9% (inactive) |
| O=C(Nc1cccc(F)c1)N1CC(=O)N2[C@H](C1)[C@@H](c1ccc(C#CC3CC3)cc1)[C@@H]2CO | 12.5% (inactive) |
| O=C(Nc1ccccc1F)N1CC(=O)N2[C@H](CO)[C@@H](c3ccc(-c4ccccc4)cc3)[C@H]2C1 | 16.1% (inactive) |
| COc1ccccc1NC(=O)N1CCCCN2[C@H](C1)[C@H](c1ccc(C#CC3CC3)cc1)[C@@H]2CO | 21.3% (inactive) |
| CO[C@H]1CN(C)C(=O)c2cc(NC(=O)C3CC3)ccc2OC[C@H](C)N(Cc2cc(F)ccc2F)C[C@H]1C | 10.8% (inactive) |
| COCC(=O)N1[C@@H](C#N)[C@H](c2ccccc2-c2ccccc2)[C@@H]1CO | -10.8% [at 21 µM] (inactive) |
| CCCC#Cc1ccc2c(c1)[C@@H]1[C@@H](CCN1S(=O)(=O)c1ccccc1C)[C@@H](CO)N2 | 6.95% [at 21 µM] (inactive) |
| COc1ccc2c3c([nH]c2c1)[C@H](CO)N(Cc1cc(F)ccc1F)CC31CN(C(=O)C2CCC2)C1 | 9.59% (inactive) |

| Structure (SMILES) | activity change, negative = cytotoxicity |
| --- | --- |
| COc1ccc(-c2ccccc2[C@H]2[C@@H](C#N)N(C(=O)C3CCCCC3)[C@H]2CO)cc1 | 1.19% (inactive) |
| C[C@@H]1CN([C@H](C)CO)C(=O)c2cccc(NC(=O)c3ccc(-c4nccs4)cc3)c2O[C@H]1CN(C)Cc1ccc2c(c1)OCO2 | 0.334% (inactive) |
| CCCNC[C@H]1[C@@H](c2ccc(C3=CCCCC3)cc2)[C@@H](CO)N1C(=O)C1CCC1 | -12.2% (inactive) |
| CCCNC(=O)N1[C@H](C#N)[C@@H](c2ccccc2C2=CCCC2)[C@@H]1CO | -20.4% [at 21 µM] (inactive) |
| CCCNC(=O)N1[C@H](C#N)[C@H](c2ccc(C3=CCCCC3)cc2)[C@H]1CO | -10.4% [at 21 µM] (inactive) |
| N#C[C@@H]1[C@H](c2ccc(C3=CCCC3)cc2)[C@@H](CO)N1C(=O)NC1CCCC1 | -23.9% (inactive) |
| N#C[C@@H]1[C@@H](c2ccc(C3=CCCCC3)cc2)[C@H](CO)N1C(=O)NC1CCCC1 | 3.23% (inactive) |
| CCC(=O)N1[C@H](CO)[C@H](c2ccc(C3=CCCCC3)cc2)[C@H]1CNCC1CCC1 | -15% (inactive) |
| C/C=C/c1ccc([C@H]2[C@@H](CO)N(C(=O)C3CCCC3)[C@H]2CNCCC)cc1 | -0.865% [at 21 µM] (inactive) |
| OC[C@@H]1[C@H](c2ccc(C3=CCCC3)cc2)[C@@H](CNC2CCCC2)N1CC1CC1 | -13.2% (inactive) |
| COc1ccc(C#Cc2cccc(-c3nc(C(=O)NCc4ccc5c(c4)OCO5)cc4c3[C@@H](CCO)N(S(=O)C(C)(C)C)C4)c2)cc1OC (stereo not given in full) | 8.9% (inactive) |
| C[C@H]1CN([C@@H](C)CO)C(=O)c2c(c3ccccc3n2C)-c2ccccc2CO[C@@H]1CN(C)C(=O)Nc1cccc(F)c1 | -4.89% (inactive) |
| Cc1ccc(S(=O)(=O)N(C)C[C@H]2Oc3cc(C#Cc4ccncc4)ccc3S(=O)(=O)N([C@@H](C)CO)C[C@@H]2C)cc1 | 4.85% (inactive) |
| CO[C@@H]1CN(C)C(=O)c2ccc(NC(=O)Nc3ccccc3F)cc2OC[C@@H](C)N(CCC(F)(F)F)C[C@H]1C | 35.7% [at 21 µM] (inactive) |
| CO[C@H]1CN(C)C(=O)c2ccc(NS(=O)(=O)CC(F)(F)F)cc2OC[C@H](C)N(C)C[C@@H]1C | 0.408% [at 21 µM] (inactive) |
| COc1ccc(C#Cc2ccc([C@@H]3[C@@H](CO)N4C(=O)CN(C(=O)c5ccccc5)C[C@H]34)cc2)cc1 | -1.78% (inactive) |
| COc1cccc(C#Cc2ccc([C@H]3[C@@H](CO)N(C(=O)C4CCC4)[C@H]3C#N)cc2)c1 | 6.14% (inactive) |
| C[C@H]1CN([C@@H](C)CO)C(=O)c2cc(NC(=O)Nc3cccc4ccccc34)ccc2O[C@H]1CN(C)C(=O)Nc1ccc(C(F)(F)F)cc1 | 4.51% (inactive) |
| C[C@@H]1CN([C@H](C)CO)C(=O)c2cccc(NC(=O)Nc3cccc4ccccc34)c2O[C@@H]1CN(C)C(=O)Nc1ccc(C(F)(F)F)cc1 | 2.88% (inactive) |
| COc1cccc(-c2cn(CC[C@@H]3CC[C@@H](NS(=O)(=O)c4ccccc4Cl)[C@H](CO)O3)nn2)c1 | 1.93% (inactive) |
| COc1ccccc1S(=O)(=O)N[C@H]1CC[C@@H](CCn2cc(C3CCCC3)nn2)O[C@@H]1CO | 7% (inactive) |
| COc1ccc(C#Cc2cccc(-c3nc(C(=O)N[C@@H]4CCN(Cc5ccccc5)C4)cc4c3[C@H](CCO)N(S(=O)C(C)(C)C)C4)c2)cc1OC (stereo not given in full) | -5.33% (inactive) |
